For test [1], the target named is Cytochrome P450 3A4 (Homo sapiens) (UniProt P08684). Kind of test: qHTS Assay for Inhibitors and Substrates of Cytochrome P450 3A4 (AID 884). Note: nearly all actives have a fitted effect of over 50% in size. Note: potency is the fitted concentration of half-maximal effect. In outline: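 20 nM human CYP3A4 with 25 uM Luciferin-PPXE (at KM) in 200 mM KPO4, preincubated 10 min with compound; NADPH regeneration started a 60 min RT reaction. Luciferin detected by luminescence, normalized to 57 uM ketoconazole as full inhibition.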
Sequence of Cytochrome P450 3A4 (Homo sapiens) (P08684 whole entry, looked up): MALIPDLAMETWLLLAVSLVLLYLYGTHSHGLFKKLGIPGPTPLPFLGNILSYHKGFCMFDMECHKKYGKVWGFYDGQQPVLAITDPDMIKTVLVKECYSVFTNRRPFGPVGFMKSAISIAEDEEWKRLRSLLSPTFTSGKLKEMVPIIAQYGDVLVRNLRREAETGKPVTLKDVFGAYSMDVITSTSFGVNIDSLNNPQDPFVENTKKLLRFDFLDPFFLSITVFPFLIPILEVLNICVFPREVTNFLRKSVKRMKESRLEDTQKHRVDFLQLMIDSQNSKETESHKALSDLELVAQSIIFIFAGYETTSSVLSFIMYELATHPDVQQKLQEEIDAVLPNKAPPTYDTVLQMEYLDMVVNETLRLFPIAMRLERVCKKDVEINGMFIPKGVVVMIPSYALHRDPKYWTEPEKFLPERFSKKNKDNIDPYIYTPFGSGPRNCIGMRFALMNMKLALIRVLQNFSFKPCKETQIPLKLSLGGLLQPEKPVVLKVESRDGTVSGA

The target of test [2] is DNA dC->dU-editing enzyme APOBEC-3G (Homo sapiens) (UniProt Q9HC16). Kind of test: qHTS for inhibitors of Vif-A3G interactions: Validation (AID 588379). In outline: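 HeLa cells stably expressing Vif and A3G-eYFP, 700 cells/well, incubated overnight at 37 deg C, then exposed to compound overnight at 37 deg C. Inhibition of Vif-mediated degradation read as increased yellow fluorescence (Ex 488/Em 500-530) by laser-scanning cytometry.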
Sequence of DNA dC->dU-editing enzyme APOBEC-3G (Homo sapiens) (Q9HC16 whole entry, looked up): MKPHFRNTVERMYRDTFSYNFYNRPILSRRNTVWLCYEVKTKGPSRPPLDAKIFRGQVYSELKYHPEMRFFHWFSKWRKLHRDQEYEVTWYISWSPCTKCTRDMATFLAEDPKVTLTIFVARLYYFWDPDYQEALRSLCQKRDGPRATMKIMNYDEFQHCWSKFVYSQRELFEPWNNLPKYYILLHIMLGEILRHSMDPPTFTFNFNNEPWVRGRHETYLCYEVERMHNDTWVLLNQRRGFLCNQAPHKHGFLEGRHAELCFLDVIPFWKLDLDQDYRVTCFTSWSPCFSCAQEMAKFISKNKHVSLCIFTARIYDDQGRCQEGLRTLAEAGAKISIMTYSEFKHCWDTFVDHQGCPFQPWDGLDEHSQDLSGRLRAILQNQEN
(In general: In qHTS, concentration-response curves come from the screen itself.)

Test [3] can be described thus: S16 Schwann cell viability assay (CellTiter-Glo assay) (AID 624031).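 Note: native untransfected S16 rat Schwann cells; nearly all actives have a fitted effect of over 70% in size.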 In outline:
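Counter-screen for cytotoxicity: parental S16 rat Schwann cells lacking the PMP22 reporters, treated 24 h with compound, viability from cellular ATP by CellTiter-Glo luminescence, normalized to DMSO (0%) and no-cell wells.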
(In general: In ATP-based viability assays light output follows the ATP content of the culture.)

Test [4] has as its target Luciferin 4-monooxygenase (Photinus pyralis) (UniProt P08659). Kind of test: Biochemical firefly luciferase enzyme assay for NPC (AID 624030).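 Note: purified P. pyralis luciferase at 10 nM with luciferin and ATP substrate; nearly all actives have a fitted effect of over 70% in size.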 In outline:
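Purified P. pyralis luciferase at 10 nM in 50 mM Tris Acetate (final), luminescence read within 5 minutes of enzyme addition to compounds. Activity normalised to PTC124 versus DMSO; concentration-response curves classed by r2, magnitude and activity.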

For test [5], the system named is 7G8. Kind of test: qHTS profiling for inhibitors of Plasmodium falciparum proliferation (AID 504749). Note: nearly all actives have a fitted effect of over 60% in size. Note: potency is the fitted concentration of half-maximal effect. Conditions: P. falciparum in erythrocytes, SYBR Green DNA, 72 h; series mostly up to 28.7 µM. In outline:
(§1)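 Readout was DNA-dye fluorescence from lysed cultures, ex 485/em 535 nm. Parasitized red cells had grown 72 h with compound; data scaled between 0.29 uM artemisinin and DMSO wells and corrected using vehicle-only plates.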

Test [6] has as its system CP194. The description is as above. The conditions noted are these: P. falciparum in erythrocytes, SYBR Green DNA, 72 h; series mostly up to 28.7 µM. In outline: as §1
The subject of test [7] is CP201. Described as above. The conditions noted are these: P. falciparum in erythrocytes, SYBR Green DNA, 72 h; series mostly up to 28.7 µM. In outline: as §1
In test [8] the test system is CP215. The test is described as above. Conditions: P. falciparum in erythrocytes, SYBR Green DNA, 72 h; series mostly up to 28.7 µM. In short, it runs like this: as §1
Test [9] concerns CP247. Described as above. Conditions: P. falciparum in erythrocytes, SYBR Green DNA, 72 h; series mostly up to 28.7 µM. In short, it runs like this: as §1
The subject of test [10] is CP250. The test is described as above. The conditions noted are these: P. falciparum in erythrocytes, SYBR Green DNA, 72 h; series mostly up to 28.7 µM. In short, it runs like this:
as §1

Test [11] concerns CP256. Described as above. Conditions: P. falciparum in erythrocytes, SYBR Green DNA, 72 h; series mostly up to 28.7 µM. In short, it runs like this: as §1
In test [12] the test system is CP265. The description is as above. The conditions noted are these: P. falciparum in erythrocytes, SYBR Green DNA, 72 h; series mostly up to 28.7 µM. In outline:
as §1

Test [13] concerns CP291. The description is as above. The conditions noted are these: P. falciparum in erythrocytes, SYBR Green DNA, 72 h; series mostly up to 28.7 µM. In short, it runs like this:
as §1

Test [14] relates to CP305. The description is as above. The conditions noted are these: P. falciparum in erythrocytes, SYBR Green DNA, 72 h; series mostly up to 28.7 µM. In outline: as §1
In test [15] the test system is Dd2. Described as above. Conditions: P. falciparum in erythrocytes, SYBR Green DNA, 72 h; series mostly up to 28.7 µM. In short, it runs like this:
as §1

Test [16] has as its system GB4. Described as above. The conditions noted are these: P. falciparum in erythrocytes, SYBR Green DNA, 72 h; series mostly up to 28.7 µM. In short, it runs like this: as §1
In test [17] the test system is P94_40. The test is described as above. The conditions noted are these: P. falciparum in erythrocytes, SYBR Green DNA, 72 h; series mostly up to 28.7 µM. In short, it runs like this: as §1
Test [18] has as its system PC15. The description is as above. Conditions: P. falciparum in erythrocytes, SYBR Green DNA, 72 h; series mostly up to 28.7 µM. In short, it runs like this: as §1
Test [19] relates to TAB109. The test is described as above. Conditions: P. falciparum in erythrocytes, SYBR Green DNA, 72 h; series mostly up to 28.7 µM. In short, it runs like this: as §1
The target in test [20] is Calcium and integrin-binding protein 1 (Homo sapiens) (UniProt Q99828). Kind of test: Confirmatory qHTS for Identification of Calcium Integrin Binding Protein 1 (CIB1) Competitor (AID 1508617). Note: nearly all actives have a fitted effect of over 65% in size. In short, it runs like this: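 Fluorescence polarization competition: CIB1-GST (1 uM final) in 5 mM HEPES pH 7.4, 125 mM NaCl, 5 mM CaCl2, 0.01% Tween20 preincubated 15 min RT with compound (up to 114 uM), then FITC-alphaIIb peptide (100 nM) added, 15 min RT.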
Sequence of Calcium and integrin-binding protein 1 (Homo sapiens) (Q99828 whole entry, looked up): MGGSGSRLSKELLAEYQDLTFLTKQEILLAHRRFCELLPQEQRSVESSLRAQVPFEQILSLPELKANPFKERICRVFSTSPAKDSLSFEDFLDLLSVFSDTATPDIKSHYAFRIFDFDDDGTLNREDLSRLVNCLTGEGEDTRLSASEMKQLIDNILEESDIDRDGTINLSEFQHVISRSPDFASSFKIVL

Inconclusive results are not listed. Active and inactive are the calls of the source. Calls come from the whole dose curve; as a rule, active = well fitted curve in the direction sought with a large enough effect; inconclusive = small, poorly fitted or top-dose-only effect, or another doubt; inactive = no such curve, though single readings can be large; an effect the other way counts as inactive or inconclusive.

Sequence of Luciferin 4-monooxygenase (Photinus pyralis) (P08659 whole entry, looked up): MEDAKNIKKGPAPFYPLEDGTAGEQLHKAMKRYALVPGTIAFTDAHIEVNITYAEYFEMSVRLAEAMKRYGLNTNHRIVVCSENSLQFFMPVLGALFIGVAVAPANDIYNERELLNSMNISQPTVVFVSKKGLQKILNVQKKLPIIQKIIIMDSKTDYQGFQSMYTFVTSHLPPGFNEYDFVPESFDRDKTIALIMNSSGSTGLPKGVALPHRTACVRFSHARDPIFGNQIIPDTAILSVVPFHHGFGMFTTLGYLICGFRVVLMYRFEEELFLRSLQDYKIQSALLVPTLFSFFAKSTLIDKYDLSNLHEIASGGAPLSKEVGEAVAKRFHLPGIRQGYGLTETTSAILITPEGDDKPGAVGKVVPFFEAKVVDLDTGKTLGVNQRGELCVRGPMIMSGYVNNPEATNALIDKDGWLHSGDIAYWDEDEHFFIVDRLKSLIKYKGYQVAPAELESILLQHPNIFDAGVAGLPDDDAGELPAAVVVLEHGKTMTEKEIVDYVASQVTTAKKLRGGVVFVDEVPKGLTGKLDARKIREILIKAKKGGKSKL

Take `O=C(CCc1ccc(O)cc1)c1c(O)cc(O)cc1O[C@@H]1O[C@H](CO)[C@@H](O)[C@H](O)[C@H]1O`: in test [1], the Potency entry was “inactive”. Also, in [2], the outcome was inactive.
Consider `CC(C)n1c(/C=C/[C@H](O)C[C@H](O)CC(=O)O)c(-c2ccc(F)cc2)c2ccccc21`, for which, in [3], the compound was classed as inactive.
For the compound `OC[C@H]1O[C@@H](n2cnc3c(NCCc4ccccc4)ncnc32)[C@H](O)[C@H]1O`, the Potency entry in [1] is “inactive”.
On to `COc1cc(=O)n(C)c2c(OCC(O)C(C)(C)O)cccc12` (stereo not given), for which, in test [1], the Potency result is “inactive”. The outcome in [2] was inactive.
Take `NCCNC(=O)c1ccc(Cl)cc1`: the result in test [2] was inactive.
For the compound `CN1C(=O)CCC1c1cccnc1` (stereo not given), the Potency entry in [1], in [4], in [5], in test [6], in test [7] and in [8] was “inactive” each time. Besides, the Potency entry in test [9], in test [10], in test [11], in test [12], in test [13] and in test [14] was “inactive” in each case. In addition, the Potency result in [15], in [16], in test [17], in test [18] and in test [19] was “inactive” throughout. For the same compound, the compound was classed as inactive in [2] and in test [3].
Turning to `CN=C(N)NCCCC(N)C(=O)O` (stereo not given), the Potency entry in test [4], in test [5], in [6], in test [7], in test [8] and in test [9] was “inactive” each time. Further, the Potency result in test [10], in [11], in test [12], in [13], in [14] and in test [15] was “inactive” throughout. Besides, the Potency result in test [16], in test [17], in test [18] and in [19] was “inactive” each time. Further, the compound was classed as inactive in [3].
Take `C[C@]12CCC(=O)C=C1CC[C@@H]1C2[C@@H](O)C[C@@]2(C)[C@H]1CC[C@]2(O)C(=O)CO` (stereo not given in full): the compound was classed as inactive in test [2].
Regarding `Oc1cccc2cc(N3CCCC3)cnc12`, the Potency result in test [20] is “inactive”.
For the compound `CC(C)(C)[C@]1(O)CCN2CC3c4ccccc4CCc4cccc(c43)[C@@H]2C1` (stereo not given in full), the Potency entry in test [4], in test [8] and in test [14] was “inactive” throughout. The values for the Potency in test [5], in [15] and in test [16] were 11.2 µM (active), 10 µM (active) and 9.53 µM (active), respectively.
`COC(=O)c1c(-c2cc(OC)c(OC)c(OC)c2)c2ccc(OCc3ccccn3)cc2c(=O)n1-c1ccc(N)cc1`: the Potency in test [1] is 0.398 µM (active).
Regarding `CN1C[C@H](C(=O)N[C@]2(C)O[C@@]3(O)C4CCCN4C(=O)[C@H](Cc4ccccc4)N3C2=O)C[C@@H]2c3cccc4[nH]cc(c34)C[C@H]21` (stereo not given in full), in test [2], the result was inactive. In addition, the Potency in test [5] was 0.158 µM (active); in [9], 7.08 µM (active); in test [10], 11.2 µM (active); in test [11] it was 7.94 µM (active); in test [12] it was 5.62 µM (active); in [15] it was 2.82 µM (active). For the same compound, the figures for the Potency in test [17], in [18] and in [19] were 3.16 µM (active), 1.12 µM (active) and 7.08 µM (active), respectively.
Turning to `O=C1CCCC2=C1C(c1ccncc1)N=C(Nc1nc3ccccc3o1)N2` (stereo not given), the Potency result in test [20] is “inactive”.
Turning to `O=C1CCCC2=C1C(c1cccnc1Br)N=C(Nc1nc3ccccc3o1)N2` (stereo not given), the Potency result in test [20] is “inactive”.
For the compound `COc1ccc(CCNC[C@@H](O)c2ccc(O)cc2)cc1OC`, the Potency entry in [4], in [5], in test [6], in test [7], in [8] and in test [9] was “inactive” throughout. For the same compound, the Potency entry in test [10], in test [11], in [12], in [13], in test [14] and in test [15] was “inactive” each time. Moreover, the Potency entry in test [16], in test [17], in test [18] and in [19] was “inactive” in each case. Also, the compound was called inactive in test [3].
As for `CC(O)c1ccc(-c2ccc3ncnc(N4CCOCC4)c3c2)o1` (stereo not given), the Potency entry in test [20] is “inactive”.
On to `N[C@H](Cc1ccc(O)c(O)c1)C(=O)O`, for which the Potency entry in test [9], in [10], in test [11], in test [12], in test [17] and in test [19] was “inactive” in each case.
With `O=C(NNC(=O)c1nc2ccccc2[nH]1)OCc1ccccc1`, in [20], the Potency result was “inactive”.
For the compound `CC(C)C[C@H]1C(=O)N2CCCC2[C@]2(O)O[C@](NC(=O)[C@@H]3C=C4c5cccc6[nH]c(Br)c(c56)C[C@H]4N(C)C3)(C(C)C)C(=O)N12` (stereo not given in full), the Potency entry in [4] is “inactive”. Besides, the compound was classed as inactive in [3]. The Potency in test [5] is 0.708 µM (active); in test [6], 13.5 µM (active); in [7], 13.5 µM (active); in test [8], 8.49 µM (active); in test [9] it was 8.91 µM (active); in test [10], 12.6 µM (active). In addition, the Potency in test [11] is 11.2 µM (active); in test [12] it was 5.62 µM (active); in [13], 10.7 µM (active); in test [14], 10.7 µM (active); in [15], 2.51 µM (active); in test [16] it was 6.01 µM (active). In addition, the results for the Potency in test [17], in test [18] and in [19] were 2.82 µM (active), 7.94 µM (active) and 5.62 µM (active), respectively.
With `COc1cc2c(cc1OC)C(c1ccccc1)CN(C)CC2` (stereo not given), the Potency result in [4], in test [6], in [7], in [8], in test [13] and in test [14] was “inactive” in each case. Moreover, the Potency entry in test [18] is “inactive”. For the same compound, the outcome in test [3] was inactive.
Take `Fc1ccc(NC(=S)Nc2nnc(-c3ccncc3)s2)cc1C(F)(F)F`: the Potency entry in test [20] is “inactive”.

The values are drawn from PubChem BioAssay (NCATS).
